VP16 counter – counter-screen for ROR gamma inhibitors: Gal4-VP16 reporter; Drosophila S2 Gal4-VP16 UAS-luciferase, luminescence, 20 h; Potency, µM (highest dose often 53.6 µM), inactives show at the top dose activity, negative = inhibition, most hits filed as inhibitors; 310,000 compounds, 3.5% hits; AID 2546;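 further: Gal4-VP16 expression switched on by copper sulfate through the metallothionein promoter; potency means the concentration at half of the fitted maximal effect; nearly all actives have a fitted effect of over 50% in size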
DT40 TDP1 no CPT – qHTS for Inhibitors of human tyrosyl-DNA phosphodiesterase 1 (TDP1): qHTS in cells in absence of CPT | DT40 Tdp1-/- hTDP1 cells, no CPT, ATP luminescence, 48 h | Potency, µM (highest dose often 46.2 µM), for inactives: at the top dose activity change, negative = growth inhibition, usual class: inhibitors | 420,000 compounds, 15% hits | AID 686978, 2013; further: potency means the concentration at half of the fitted maximal effect; nearly all actives have a fitted effect of over 55% in size
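Growth of hTDP1-complemented DT40 Tdp1-knockout cells is measured by ATP luminescence after at least 48 hr compound exposure at 37 °C, with DMSO substituting for the 20 nM CPT used in the parallel screen.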
TDP1 cell CPT – DT40-hTDP1 cell growth loss with CPT; chicken DT40 Tdp1-/-;hTDP1 cells + 20 nM CPT, ATP luminescence, 48 h; Potency, µM (doses to about 46.2 µM), for the others: at the top dose activity change, negative = growth inhibition, hits mostly inhibitors; 420,000 compounds, 12% hits; AID 686979; further: potency means the concentration at half of the fitted maximal effect; nearly all actives have a fitted effect of over 55% in size
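Chicken DT40 Tdp1-/- cells stably complemented with human TDP1 were seeded at 400 cells/well in medium containing 20 nM camptothecin, exposed to pin-transferred compounds, and grown at 37 °C for at least 48 hr. Viability was read as ATP luminescence.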
ELG1 DNA repair – inhibitors of ELG1-dependent DNA repair in HEK293T cells; HEK293T ELG1-luciferase reporter, luminescence, 16 h; DNA damage induced by 5-fluorouridine; Potency, µM (titrated, usually from 46.1 µM), for the others: top-dose activity change, negative = inhibition, usual class: inhibitors; 330,000 compounds, 2.3% hits; AID 504467; further: potency means the concentration at half of the fitted maximal effect; nearly all actives have a fitted effect of over 55% in size
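HEK293T cells expressing luciferase-tagged ELG1 (2,000/well) received 5-Fluorouridine plus compound or DMSO for 16 hr at 37 °C. Luciferase was read by ONE-Glo luminescence after 30 min at room temperature.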
IL-1B inflam inh – inhibitors of inflammasome signaling (IL-1 beta secretion). THP-1 LPS/ATP IL-1B secretion, AlphaLISA, 16 h; stronger effect = lower value. activity change, % at 57.5 µM. 360,000 compounds, 4.7% hits. AID 743279; in the data active means activity change below about -50%; inconclusive means mostly about -30% to -49%
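Secreted IL-1B measured by AlphaLISA bead assay after 16 h compound exposure of THP-1 cells; compounds (final up to 57.5 uM) added 1 h before LPS (250 ng/mL) and ATP (1.25 mM) stimulation; lower signal means less secretion.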
RORg inh – blocks mouse ROR gamma transcriptional activity; P51450; Drosophila S2 Gal4-RORgamma UAS-luciferase reporter, 20 h; Potency, µM (top dose mostly 53.6 µM), without a hit: top-dose activity change, negative = inhibition, usual class: inhibitors; 310,000 compounds, 5.4% hits; further: potency means the concentration at half of the fitted maximal effect; nearly all actives have a fitted effect of over 60% in size
Target sequence (P51450 whole entry, looked up, the tested form may be a part): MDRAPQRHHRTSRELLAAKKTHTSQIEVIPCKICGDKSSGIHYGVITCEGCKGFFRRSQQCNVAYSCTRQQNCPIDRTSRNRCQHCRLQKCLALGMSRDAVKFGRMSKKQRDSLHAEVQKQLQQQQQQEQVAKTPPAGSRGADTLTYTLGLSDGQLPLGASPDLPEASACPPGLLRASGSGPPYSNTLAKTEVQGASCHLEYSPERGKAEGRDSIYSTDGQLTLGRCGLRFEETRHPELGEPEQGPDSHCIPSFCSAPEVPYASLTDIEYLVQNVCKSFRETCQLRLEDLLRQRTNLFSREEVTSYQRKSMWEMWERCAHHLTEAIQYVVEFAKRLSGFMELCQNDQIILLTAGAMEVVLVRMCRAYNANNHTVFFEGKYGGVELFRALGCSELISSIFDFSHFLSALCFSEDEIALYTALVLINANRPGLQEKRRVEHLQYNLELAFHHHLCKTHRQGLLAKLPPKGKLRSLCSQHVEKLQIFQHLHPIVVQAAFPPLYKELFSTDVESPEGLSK
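Using a luciferase readout, inhibitors were identified by reduced reporter activity in Drosophila cells coexpressing a copper-inducible Gal4–ROR gamma fusion and UAS-driven Photinus luciferase, incubated 20 hr after 700 uM copper sulfate.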
* marks the source's active call; other numbers are inactive results; u = inconclusive; x = not tested or not shown; ! = repeats disagree. Rows were chosen to be rich in hits. Some 21% of all compounds tested hit in one or more screens of this group. Unless noted, the call rests on the fitted dose curve; in most records, active means well fitted curve in the direction sought with a large enough effect; inconclusive means small, poorly fitted or top-dose-only effect, or another doubt; inactive means no such curve, though single readings can be large; an effect the other way counts as inactive or inconclusive. On the % scale 0 is the no-effect control and ±100 the full control effect.

SMILES | VP16 counter | DT40 TDP1 no CPT | TDP1 cell CPT | ELG1 DNA repair | IL-1B inflam inh | RORg inh
CCn1c(=O)c2ccccc2n2c(SCC(N)=O)nnc12 | x | 1.3% | -0.1% | 17.7% | -0.5 | x
Cn1c(=O)c2c(nc(CN3CCN(c4ccc(F)cc4)CC3)n2Cc2ccccc2F)n(C)c1=O | 0.7% | 8.2µM* | 10.3µM* | 6.51µM* | 1.6 | -7.9%
COc1ccc(NC(=O)C2=CN3CCS(=O)(=O)N=C3C=C2)c(OC)c1 | x | -16.0% | 18.4% | u | 22.7 | x
O=C(Nc1cccc(Cl)c1)Nc1nnc(CSCCOc2ccc(Cl)cc2)s1 | u | 3.26µM* | 3.26µM* | u | -26.7 | u
CCOc1ccc(N/C=C\C(=O)c2ccc3c(c2)OCO3)cc1 | x | u | -10.7% | x | 4.3 | x
COc1ccccc1N(CC(=O)Nc1ccc(Br)cc1F)S(=O)(=O)c1cccs1 | x | u | u | -21.4% | -54.5* | x
CN(C)c1oc(-c2ccccc2Cl)nc1S(=O)(=O)c1ccccc1 | 0.9% | 20.6µM* | u | u | -17.2 | -23.5%
OC(c1cccc(Cl)c1)c1nc(-c2ccc(Cl)cc2)cs1 (stereo not drawn) | x | u | u | x | -0.1 | x
CCCNC(=O)C1(C)CCN(C(=O)c2ccc(OC(F)F)cc2)C1 (stereo not drawn) | x | -16.1% | -15.9% | x | 4.5 | x
N#Cc1ccccc1OC[C@H](O)CNCCNC(=O)Nc1ccccc1 | -15.1% | u | u | x | x | 0.7%
C=CCN([C@H](C(=O)OC)C(C)C)S(=O)(=O)CCNCc1ccccc1 | x | u | u | x | -1.9 | x
CC1Cc2nc(SCC(=O)Nc3ccc(F)cc3)n(C)c(=O)c2S1 (stereo not drawn) | 0.5% | u | 23.1µM* | -15.5% | -11.3 | u
Cn1cccc1C(=O)NCCc1ccccc1 | 12.6µM* | -24.9% | -13.3% | u | -7.6 | 10µM*
O=C(N/N=C/c1ccc[nH]1)c1ccccc1OCc1ccccc1Cl | u | u | u | u | -90.2* | 10µM*
Cc1n[nH]c(=S)n1/N=C/c1ccccc1OCc1ccc(Cl)cc1Cl | 7.08µM* | u | u | -0.5% | 12.1 | 2.82µM*
COc1ccc(CCNC(=O)c2cc(COc3c(C)cccc3C)on2)c(OC)c1 | 12.7% | -26.8% | 23.1µM* | u | -8.8 | 6.5%
Nc1c(C(=O)NC2CCCC2)c2nc3ccccc3nc2n1/N=C/c1cccnc1 | x | 18.4µM* | 16.4µM* | x | -15.7 | x
S=C(c1ccc(N2CCOCC2)cc1)N1CCOCC1 | -10.6% | -21.6% | u | u | -7.2 | 18.5%
COc1cccc(NC(=O)Cn2c(=O)n(-c3ccccc3)c(=O)c3c2c2cc(OC)ccc2n3C)c1 | x | -9.4% | -13.4% | x | x | x
O=C1Nc2ccccc2/C1=N\N=C\c1ccc(O)c(O)c1 | u | u | u | u | -70.9* | -7.9%
COc1ccc2c(=O)c(C)c(-c3ccccc3)oc2c1CN(C)C | -2.7% | u | u | x | x | 23.0%
CCCCCn1c(SCc2ccncc2)nc2cc(C(=O)NCc3ccco3)ccc2c1=O | 0.5% | u | u | 6.51µM* | u | u
COc1cc(OC)c(C(=O)C=Cc2ccc(OC)c(OC)c2)c(OC)c1 | x | u | u | x | -101.0* | x
Cc1ccccc1S(=O)(=O)Cc1ccc(C(=O)NCc2ccc(F)cc2)o1 | -1.7% | u | u | u | 12.7 | 19.3%
COc1cc(NC(=O)c2nn(C)c3c2COc2ccccc2-3)cc(OC)c1OC | x | 3.26µM* | 4.61µM* | x | x | x
SMILES | VP16 counter | DT40 TDP1 no CPT | TDP1 cell CPT | ELG1 DNA repair | IL-1B inflam inh | RORg inh
Cc1ccc(C)c(NC(=S)N2CCN(c3ccccn3)CC2)c1 | u | -6.8% | -0.2% | -5.6% | -5.6 | 12.6µM*
CCCc1cc(=O)oc2cc(OCC(=O)NCCN3CCOCC3)c(Cl)cc12 | x | 16.4µM* | 23.1µM* | x | 14.6 | x
Cc1nc2c(c(C)nn2-c2ccccc2)c(C)c1CCC(=O)Nc1ccc(F)cc1 | x | 18.4µM* | u | x | x | x
C=CCn1c(SCC(=O)Nc2ccc(S(N)(=O)=O)cc2)nnc1-c1cnccn1 | 9.6% | 0.5% | -12.6% | 10.1% | 17.8 | -5.6%
N#C/C(=C\c1ccc(O)cc1)C(=O)NCc1ccccc1 | -0.2% | -3.7% | u | -4.8% | -63.2* | 8.3%
Nc1ncnc2c1ncn2[C@@H]1O[C@H](C(=O)Nc2cc(C(F)(F)F)cc(C(F)(F)F)c2)[C@@H](O)[C@H]1O | x | u | -18.4% | x | u | x
NC(=O)CC(NC(=O)c1ccccc1)c1ccc(N2CCC(N3CCCC3)CC2)c([N+](=O)[O-])c1 (stereo not drawn) | 1.3% | -0.2% | -18.5% | -1.5% | 19.4 | -6.2%
Cc1ccccc1Oc1nc2c(C)cccn2c(=O)c1/C=C(\C#N)C(=O)NC1CCS(=O)(=O)C1 (stereo not drawn) | -12.5% | 20.6µM* | 11.6µM* | u | -96.7* | 23.6%
CSc1ccc(CCNC(=O)C2CCN(c3ncnc4c3nc3n4CCCCC3)CC2)cc1 | x | -25.0% | -0.7% | x | x | x
CCC(CC)NC(=O)Cc1ccccc1OC | -1.0% | 3.5% | -1.4% | 0.0% | -7.2 | -26.4%
O=C(Nc1nccs1)c1ccc(-c2ccc(F)c(Cl)c2)o1 | u | u | u | u | -18.4 | 7.94µM*
C[C@@]12C(=O)N(Cc3ccc(F)cc3)CC(=O)N1[C@H]1c3cc(Cl)ccc3OC[C@@H]1[C@@H]2c1ccccc1 | x | 18.4µM* | 23.1µM* | u | u | x
COCC1=Cc2cc3c(cc2C(C(C(=O)OC)C(=O)OC)N1C(=O)OC)OCO3 (stereo not drawn) | -4.8% | x | x | x | x | 0.7%
CCCn1c2ccccc2c2cnn(CC(=O)NCCCN3CCN(c4ccccc4)CC3)c(=O)c21 | -14.2% | 20.6µM* | u | -8.3% | u | 27.3%
Cc1ccc(NC(=O)CSc2nccn2C)cc1F | u | 11.0% | 6.0% | 2.5% | -21.0 | 34.3%
O=C(O)c1ccc(/C=C2\COc3ccccc3C2=O)cc1 | 6.31µM* | 18.4µM* | u | u | -105.0* | 7.08µM*
Cc1ccc(Cn2ccc(NC(=O)c3cc4nc5c(c(C(F)(F)F)n4n3)CCc3ccccc3-5)n2)cc1 | -9.3% | x | x | -12.8% | x | 10.0%
Cc1nn(CCC(=O)Nc2ccc(Cl)cc2)c(C)c1S(=O)(=O)N1CCCCC1 | x | 14.6µM* | 20.6µM* | x | x | x
COc1ccccc1CO/N=C/c1cccn1-c1nccc(N(C)C)c1C#N | 11.7% | u | 1.6% | -11.6% | 1.0 | 21.0%
COc1ccc(NC(=O)c2cc3c(=O)n(Cc4ccco4)ccc3nc2C)c(OC)c1 | x | u | -17.5% | x | x | x
Cc1[nH]n(-c2ccccc2)c(=O)c1C(=O)c1ccc([N+](=O)[O-])cc1 | -5.3% | u | u | -2.8% | 0.0 | 36.3%
COCCNC(=O)C1(C)CCCN(C(=O)c2ccco2)C1 (stereo not drawn) | x | -0.7% | -1.1% | x | 52.8 | x
O=[N+]([O-])c1ccc(S(=O)(=O)Nc2nc(-c3ccccc3)cs2)cc1 | -12.1% | u | u | -9.5% | 15.3 | -2.1%
